The source of these data is PubChem BioAssay (EPA / NIEHS).

Calls of active or inactive are those of the source. The calls were made as follows: active = hit-call score of the fitted dose curve at least 0.9, where 1 is the maximum; inactive = score below 0.9.

Sequence of Aryl hydrocarbon receptor (Homo sapiens) (P35869 whole entry, looked up): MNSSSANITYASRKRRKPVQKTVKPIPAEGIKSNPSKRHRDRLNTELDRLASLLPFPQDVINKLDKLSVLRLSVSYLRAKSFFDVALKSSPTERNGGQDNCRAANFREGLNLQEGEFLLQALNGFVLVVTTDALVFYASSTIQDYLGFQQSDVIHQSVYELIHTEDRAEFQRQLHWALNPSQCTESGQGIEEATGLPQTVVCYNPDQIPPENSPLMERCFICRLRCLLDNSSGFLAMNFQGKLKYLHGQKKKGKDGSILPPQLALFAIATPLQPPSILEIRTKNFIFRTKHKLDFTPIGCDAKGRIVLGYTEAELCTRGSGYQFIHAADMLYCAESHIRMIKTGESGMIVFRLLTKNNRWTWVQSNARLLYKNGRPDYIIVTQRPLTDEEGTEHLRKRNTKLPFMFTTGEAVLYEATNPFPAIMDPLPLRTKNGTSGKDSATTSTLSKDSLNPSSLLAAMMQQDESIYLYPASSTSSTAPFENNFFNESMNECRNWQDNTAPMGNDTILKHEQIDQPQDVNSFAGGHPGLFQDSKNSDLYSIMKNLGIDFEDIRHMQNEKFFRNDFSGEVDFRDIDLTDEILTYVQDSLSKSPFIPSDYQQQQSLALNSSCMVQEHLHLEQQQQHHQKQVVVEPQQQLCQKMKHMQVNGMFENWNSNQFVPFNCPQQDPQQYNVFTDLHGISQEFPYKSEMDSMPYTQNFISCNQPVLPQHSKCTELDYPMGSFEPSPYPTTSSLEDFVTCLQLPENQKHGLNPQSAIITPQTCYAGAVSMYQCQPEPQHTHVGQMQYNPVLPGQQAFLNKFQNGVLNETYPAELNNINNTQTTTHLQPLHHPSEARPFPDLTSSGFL

The experiment addresses Aryl hydrocarbon receptor (Homo sapiens) (UniProt P35869). As to the kind of experiment: ATG_Ahr_CIS: Attagene CIS-FACTORIAL HepG2 Assay for human Aryl Hydrocarbon Receptor (Ahr) (AID 2282930). The conditions noted are these: HepG2 AhR cis-factorial reporter transcription; actives raise or lower the signal. On the procedure: ATG_CIS is a cell-based, multiplexed-readout assay that uses HepG2, a human liver cell line, with measurements taken at 24 hours after chemical dosing in a 24-well plate.ATG_Ahr_CIS is one of 52 assay component(s) measured or calculated from the ATG_CIS assay. It is designed to make measurements of mRNA induction, a form of inducible reporter, as detected with fluorescence intensity signals by Reverse transcription polymerase chain reaction (RT-PCR) and Capillary electrophoresis technology.Data from the assay component ATG_Ahr_CIS was analyzed into 1 assay endpoint. This assay endpoint, ATG_Ahr_CIS, was analyzed with bidirectional fitting relative to DMSO as the negative control and baseline of activity. Using a type of inducible reporter, measures of mRNA for gain or loss-of-signal activity can be used to understand the reporter gene at the transcription factor-level as they relate to the gene AHR. Furthermore, this assay endpoint can be referred to as a primary readout, because this assay has produced multiple assay endpoints where this one serves a reporter gene function. To generalize the intended target to other relatable targets, this assay endpoint is annotated to the dna binding intended target family, where the subfamily is basic helix-loop-helix protein.
Human liver HepG2 cells are transiently transfected with multiple reporter transcription units (MRTUs) in 6-well plates using FuGene 6 reagent (Roche; 3 ml FuGene/1 mg DNA). The MRTU constructs are regulated by a cis-regulating element (promoter). […] A major difference between the CIS and TRANS system is that in CIS activities of endogenous TFs are measured, whereas the TRANS assay evaluates changes in activities of exogenous, chimeric NR-Gal4 proteins. […] At the end of 24 hour incubation, total RNA was isolated using TriZol reagent (Invitrogen). The isolated RNA is then reverse-transcribed using oligo(dT) primer and Mo-MLV reverse transcriptase (Invitrogen) with DNAse I (Ambion) treatment for 30 min. The one-tenth of the produced cDNA was amplified by PCR using Taq DNA polymerase (Invitrogen) and two reporter sequence-specific primers. The PCR products were fluorescently labeled by primer extension with 6-arboxyfluorescein (6-FAM) 5'-labeled reporter sequence-specific primer (2 min at 95 C, 20 s at 68 C and 10 min at 72 C) and these products were digested with 5U of HpaI (New England Biolabs) for 2h at 37 C. […] The raw capillary electrophoresis data was processed using Attagraph software (Attagene).
`c1ccc2sc(SSN3CCOCC3)nc2c1`: the half-maximal activity concentration (AC50) is 3.45 µM (active). As for `COc1cc(C)ccc1O`, the compound was called inactive. On to `CC1(C)CCC[C@]2(C)[C@H]3CC(=O)O[C@]3(C)CC[C@@H]12`, for which the outcome was inactive. Regarding `CCCC1CCCC(=O)O1` (stereo not given), the compound was called inactive. As to `CC(C)=NNC(N)=S`, the compound was called inactive.

For the compound `CCCSSCCC`, the outcome was inactive. Take `N#Cc1ccc(C2CCCc3cncn32)cc1` (stereo not given): the result was inactive. Still for that read-out and setting: to `CC12CCC(CC1)C(C)(C)O2` belongs “inactive”; to `O=C(Oc1ccccc1)c1ccccc1O`, “inactive”. As to `CCOC(=O)C1=NN(c2ccc(Cl)cc2Cl)C(C)(C(=O)OCC)C1` (stereo not given), the outcome was inactive. Take `C[Si](C)(C)N[Si](C)(C)C`: the compound was called inactive. In the case of `C=CC(=O)OCC(C)OCC(C)OCC(C)OC(=O)C=C` (stereo not given), the result was inactive. `CC(=O)OC/C=C(/C)CCC=C(C)C`: the call was inactive. Regarding `CCC(C)C(=O)OCCc1ccccc1` (stereo not given), the call was inactive.

Take `CC1CC(=O)CC(C)(C)C1` (stereo not given): the call was inactive.

For `CC(C)COC(=O)CC(C(=O)OCC(C)C)S(=O)(=O)O` (stereo not given), the compound was classed as inactive. Turning to `CCCCC(CC)COS(=O)(=O)O` (stereo not given), the outcome was inactive. With `Cc1ccc2c(c1)CCCN2`, the AC50 was 20.2 µM (active). With `O=C1c2ccccc2C(=O)c2cc(S(=O)(=O)O)ccc21`, the result was inactive. Still for that read-out and setting: the value for `CC(=O)OCC=C(C)C` was “inactive”.

`CCCCCCCO`: the result was inactive. As to `O=C(OCCc1ccccc1)c1ccccc1`, the result was inactive. With `CC(=O)OC(C)c1ccccc1` (stereo not given), the call was inactive. With `CC1=NN(c2ccc(S(=O)(=O)O)cc2)C(=O)C1N=Nc1ccccc1` (stereo not given), the AC50 was 10.7 µM (active). Turning to `COc1cc(O)c(C(=O)c2ccccc2)cc1S(=O)(=O)O`, the call was inactive.

As to `Nc1nc(N)nc(-c2ccccc2)n1`, the compound was called inactive. Take `CC(C)CCCCCOC(=O)CS`: the compound was called inactive. `CC1C(C)(C)C2=C(C(=O)CCC2)C1(C)C` (stereo not given): the call was inactive. The same measure, in the same setting: to `Cc1c(C(=O)c2c[nH]n(C)c2=O)ccc(S(C)(=O)=O)c1C1=NOCC1` belongs “inactive”; to `CCN1CN(CC)CN(CC)C1`, “inactive”. For `CCCCCCCOC(=O)c1ccc(O)cc1`, the AC50 was 49.8 µM (active). With `C=C[C@@]1(C)CC(=O)[C@]2(O)[C@@]3(C)[C@@H](O)CCC(C)(C)[C@@H]3[C@H](O)[C@H](OC(C)=O)[C@@]2(C)O1`, the call was inactive. Regarding `O=S(=O)(O)c1ccc(Nc2nc(Nc3ccc(C=Cc4ccc(Nc5nc(Nc6ccc(S(=O)(=O)O)cc6)nc(N(CCO)CCO)n5)cc4S(=O)(=O)O)c(S(=O)(=O)O)c3)nc(N(CCO)CCO)n2)cc1`, the compound was called inactive. On to `Oc1ccccc1Cc1ccccc1O`, for which the result was inactive. Consider `CCCCCCCCCCCC(C)=O`, for which the result was inactive. As for `CCCCCCOC(=O)CCCCC(=O)OCCCCCC`, the compound was called inactive. For the compound `Cc1ccc(S(=O)(=O)N=C=O)cc1`, the call was inactive. On to `CC(CC(C)C)=NO`, for which the compound was called inactive. In the case of `COC(C=C(C)CCC=C(C)C)OC`, the result was inactive. Take `C=CCNCC=C`: the call was inactive.
